Measurements as given in PubChem BioAssay (NCATS).
Records with an inconclusive call do not appear. The source made the active and inactive calls. The call rests on the fitted dose curve; in most records, active means well fitted curve in the direction sought with a large enough effect; inconclusive means small, poorly fitted or top-dose-only effect, or another doubt; inactive means no such curve, though single readings can be large; an effect the other way counts as inactive or inconclusive.

target: Thioredoxin reductase 1, cytoplasmic (Rattus norvegicus) (UniProt O89049); assay: qHTS Assay for Substrates of Mammalian Selenoprotein Thioredoxin Reductase 1 (TrxR1) (AID 488772); conditions: purified TrxR1, NADPH consumption substrate assay; series mostly up to 57.1 µM; activity change, negative = NADPH consumption: at the top concentration;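 further: 0% is about no effect; a drop in NADPH fluorescence below the no-compound background marks a TrxR1 substrate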
Sequence (O89049 whole entry, looked up): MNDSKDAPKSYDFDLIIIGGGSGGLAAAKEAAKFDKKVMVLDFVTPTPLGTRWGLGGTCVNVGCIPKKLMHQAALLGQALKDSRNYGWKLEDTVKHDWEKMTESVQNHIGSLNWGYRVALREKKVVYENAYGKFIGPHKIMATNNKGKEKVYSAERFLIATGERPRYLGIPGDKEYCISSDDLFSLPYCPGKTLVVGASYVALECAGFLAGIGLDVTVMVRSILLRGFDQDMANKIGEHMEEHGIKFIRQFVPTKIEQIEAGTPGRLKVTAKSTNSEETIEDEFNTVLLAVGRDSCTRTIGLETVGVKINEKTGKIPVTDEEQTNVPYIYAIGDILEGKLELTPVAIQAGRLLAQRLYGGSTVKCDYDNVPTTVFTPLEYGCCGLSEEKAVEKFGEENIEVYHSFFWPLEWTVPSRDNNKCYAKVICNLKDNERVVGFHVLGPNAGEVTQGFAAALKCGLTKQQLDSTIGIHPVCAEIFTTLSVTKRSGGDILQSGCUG
Outline: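 In this dual-purpose format, potential substrates are identified from the first fluorescence read after selenite addition, not from the 8-minute delta. Rat enzyme is preincubated with NADPH and then with compound at ~22 deg C.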

Row | Compound | activity change, negative = NADPH consumption
1 | C[C@H]1c2cccc(O)c2C(O)=C2C(=O)[C@]3(O)C(O)=C(C(N)=O)C(=O)[C@@H](N(C)C)[C@@H]3[C@@H](O)[C@@H]21 | 4.38% (inactive)
2 | CC(C)C(=O)Nc1ccc([N+](=O)[O-])c(C(F)(F)F)c1 | -1.39% (inactive)
3 | CCC1(C)CC(=O)NC1=O (stereo not given) | -7.28% (inactive)
4 | NCCCCCC(=O)O | -2.76% (inactive)
5 | CN1CCC(=C2c3ccccc3CC(=O)c3sccc32)CC1 | -11.8% (inactive)
6 | C[C@](N)(Cc1ccc(O)c(O)c1)C(=O)O | -0.368% (inactive)
7 | Clc1ccccc1C(c1ccccc1)(c1ccccc1)n1ccnc1 | -1.36% (inactive)
8 | NC(=O)OCC(COC(N)=O)c1ccccc1 | -9.63% (inactive)
9 | CC(COc1ccccc1)N(CCCl)Cc1ccccc1 (stereo not given) | 5.4% (inactive)
10 | NC12CC3CC(CC(C3)C1)C2 | -4.58% (inactive)
11 | COc1ccc2[nH]cc(CCNC(C)=O)c2c1 | -3.5% (inactive)
12 | Nc1nc2c(ncn2COC(CO)CO)c(=O)[nH]1 | -5.89% (inactive)
13 | Cc1ccccc1N1C(=O)c2cc(S(N)(=O)=O)c(Cl)cc2NC1C (stereo not given) | 26.5% (inactive)
14 | CN(C)c1nc(N(C)C)nc(N(C)C)n1 | 2.84% (inactive)
15 | CCOC(=O)C(C)(C)Oc1ccc(Cl)cc1 | -4.43% (inactive)
16 | CCc1cccc2c3c([nH]c12)C(CC)(CC(=O)O)OCC3 (stereo not given) | -4.82% (inactive)
17 | Cc1cc(C(C)(C)C)c(O)c(C)c1CC1=NCCN1 | -10.4% (inactive)
18 | CC(C)(Oc1ccc(C2CC2(Cl)Cl)cc1)C(=O)O (stereo not given) | 3.91% (inactive)
19 | COc1ccc2c(c1)c(CC(=O)O)c(C)n2C(=O)c1ccc(Cl)cc1 | -10% (inactive)

target: Thioredoxin reductase 1, cytoplasmic (Rattus norvegicus) (UniProt O89049); assay: qHTS Assay for Inhibitors of Mammalian Selenoprotein Thioredoxin Reductase 1 (TrxR1) (AID 488773); conditions: purified TrxR1 enzyme activity; Potency: inhibition; series mostly up to 57.1 µM; activity change, negative = inhibition: at the top concentration; further: nearly all actives have a fitted effect of over 40% in size; further: potency means the concentration at half of the fitted maximal effect;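 on activity change, negative = inhibition: drop in NADPH fluorescence over an 8 min run after selenite addition; on the % scale 0 is the no-effect control and ±100 the full control effect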
Outline: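 Inhibition is scored from the loss of NADPH fluorescence between first and last reads of an 8-min kinetic run. Selenite (400 uM) was the substrate, added after 15 min compound preincubation at room temperature.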

Row | Compound | activity change, negative = inhibition | Potency
20 | CC12CC3CC(C)(C1)CC(N)(C3)C2 | 3.95% (inactive) | –
21 | CC(CCc1ccc(O)cc1)NCCc1ccc(O)c(O)c1 (stereo not given) | -7.38% (inactive) | –
22 | CC1COc2c(N3CCN(C)CC3)c(F)cc3c(=O)c(C(=O)O)cn1c23 (stereo not given) | 2.8% (inactive) | –
23 | CCOC(=O)c1ncn2c1CN(C)C(=O)c1cc(F)ccc1-2 | -2.13% (inactive) | –
24 | CCC1(c2ccccc2)C(=O)NCNC1=O | 6.52% (inactive) | –
25 | NS(=O)(=O)c1cc2c(cc1Cl)NCNS2(=O)=O | -6.55% (inactive) | –
26 | CN1CCN2c3ccccc3Cc3ccccc3C2C1 (stereo not given) | 2.39% (inactive) | –
27 | NC(CO)C(=O)NNCc1ccc(O)c(O)c1O (stereo not given) | – | 4.23 µM (active)
28 | CC(C)C(=O)Nc1ccc([N+](=O)[O-])c(C(F)(F)F)c1 | 0.275% (inactive) | –
29 | CCC1(C)CC(=O)NC1=O (stereo not given) | -4.56% (inactive) | –
30 | NCCCCCC(=O)O | 2.56% (inactive) | –
31 | CN1CCC(=C2c3ccccc3CC(=O)c3sccc32)CC1 | -25.7% (inactive) | –
32 | Clc1ccccc1C(c1ccccc1)(c1ccccc1)n1ccnc1 | 1.56% (inactive) | –
33 | NC(=O)OCC(COC(N)=O)c1ccccc1 | 3.12% (inactive) | –
34 | CC(COc1ccccc1)N(CCCl)Cc1ccccc1 (stereo not given) | -18.7% (inactive) | –
35 | NC12CC3CC(CC(C3)C1)C2 | -0.18% (inactive) | –
36 | COc1ccc2[nH]cc(CCNC(C)=O)c2c1 | 9.95% (inactive) | –
37 | Nc1nc2c(ncn2COC(CO)CO)c(=O)[nH]1 | -0.341% (inactive) | –
38 | CCOC(=O)C(C)(C)Oc1ccc(Cl)cc1 | 5.6% (inactive) | –
39 | CCc1cccc2c3c([nH]c12)C(CC)(CC(=O)O)OCC3 (stereo not given) | 19.8% (inactive) | –
40 | CC(C)(Oc1ccc(C2CC2(Cl)Cl)cc1)C(=O)O (stereo not given) | 25.1% (inactive) | –
